From PubChem BioAssay come the findings set out here.

The nature of assay [1]: resazurin metabolic signal in HepG2 cells – cell-based, resazurin fluorescence, 24 h, PK04 Diversity Set, profiling panel (AID 1172). Also: test concentration not given here. The settings on record: HepG2 viability, higher = more signal.
Assay [2] can be described thus: budding yeast growth changes without added modifier – OD600, strain BY4716, 24 h, basal condition, primary screen (AID 1173). The note with it: S. cerevisiae BY4716 growth, OD600, 24 h; higher = more signal, called active from +8 up or from −8 down.
Assay [3] is described as follows: viability profiling in MM1S myeloma cells – cell-based, resazurin fluorescence, basal, 24 h, PK04 Diversity Set, profiling panel (AID 1174).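 Also: MM1S multiple myeloma cell line; test concentration not given here.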 The note with it: higher = more signal, called active from +8 up or from −8 down.
For assay [4], the target named is Dihydroorotate dehydrogenase (quinone), mitochondrial (Plasmodium falciparum (isolate 3D7)) (UniProt Q08210). The assay is described as follows: inhibition of P. falciparum DHODH – biochemical, C-terminal His tag, absorbance 600 nm, primary screen (AID 1175).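 Also: recombinant parasite enzyme with a five histidine tag at its C terminus; test concentration not given here.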 The settings on record: PfDHODH enzyme, DCIP absorbance 600 nm; higher = more signal, called active from +8 up or from −8 down.

Assay [5] in a line: inhibition of PAO1 biofilm formation – strain PAO1, LB-PBS medium, absorbance 600 nm, primary screen (AID 1176). Also: test concentration not given here. The settings on record: P. aeruginosa PAO1 growth/biofilm, A600, 12 h; higher = more signal.
The nature of assay [6]: growth modulation of vineyard yeast isolate – strain RM11-1a, OD600, basal, 24 h, primary screen (AID 1177).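 Also: cultures grown under basal conditions with no added stressor; test concentration not given here.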 The note with it: S. cerevisiae RM11-1a growth, OD600, 24 h; higher = more signal, called active from +8 up or from −8 down.
Assay [7] is described as follows: growth of efflux-deficient E. coli DRC39 – strain DRC39, OD650, 24 h, E. coli filamentation inducers, primary screen (AID 1178).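 Also: growth measured as culture turbidity by optical density at 650 nm; test concentration not given here.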 The note with it: E. coli DRC39 acrAB, higher = more signal, called active from +8 up or from −8 down.
The nature of assay [8]: growth of efflux-deficient E. coli DRC39 – strain DRC39, OD650, 48 h, E. coli filamentation inducers, primary screen (AID 1179).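 Also: screen aims at cell division blockers that make cells filament.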 The settings on record: E. coli DRC39 delta-acrAB growth, higher = more signal, called active from +8 up or from −8 down.
Assay [9] is described as follows: viability profiling in RPMI8226 myeloma cells – cell-based, resazurin fluorescence, basal, 24 h, PK04 Diversity Set, profiling panel (AID 1180).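 Also: RPMI8826 multiple myeloma cell line at 5000 cells per well; test concentration not given here.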 The settings on record: higher = more signal.
Assay [10] concerns the target E3 ubiquitin-protein ligase XIAP (Homo sapiens) (UniProt P98170). The assay is described as follows: small molecules binding XIAP protein – biophysical, small-molecule microarray, fluorescence 635 nm, primary screen (AID 1181).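 Also: score merges 667 nm emission and signal to noise over triplicate slides.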 The note with it: higher = more signal.

Calls of active or inactive are those of the source. Unless noted, no rule for the calls is given here.

Chain of Dihydroorotate dehydrogenase (quinone), mitochondrial (Plasmodium falciparum (isolate 3D7)) (Q08210 whole entry, looked up): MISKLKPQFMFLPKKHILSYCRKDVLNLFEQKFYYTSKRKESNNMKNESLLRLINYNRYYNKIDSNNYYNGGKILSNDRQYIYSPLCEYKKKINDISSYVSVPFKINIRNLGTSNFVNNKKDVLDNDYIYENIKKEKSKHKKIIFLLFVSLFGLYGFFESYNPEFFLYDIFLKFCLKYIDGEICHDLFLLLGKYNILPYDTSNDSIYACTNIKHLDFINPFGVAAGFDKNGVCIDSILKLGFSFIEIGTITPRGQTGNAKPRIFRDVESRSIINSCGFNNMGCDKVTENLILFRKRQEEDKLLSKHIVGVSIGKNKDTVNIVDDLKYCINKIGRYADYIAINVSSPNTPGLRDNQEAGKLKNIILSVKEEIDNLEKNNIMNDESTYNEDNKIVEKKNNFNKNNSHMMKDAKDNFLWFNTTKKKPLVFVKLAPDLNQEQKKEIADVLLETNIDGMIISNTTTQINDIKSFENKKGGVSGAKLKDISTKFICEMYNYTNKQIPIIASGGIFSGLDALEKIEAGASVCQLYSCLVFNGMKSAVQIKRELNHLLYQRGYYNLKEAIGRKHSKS
Chain of E3 ubiquitin-protein ligase XIAP (Homo sapiens) (P98170 whole entry, looked up): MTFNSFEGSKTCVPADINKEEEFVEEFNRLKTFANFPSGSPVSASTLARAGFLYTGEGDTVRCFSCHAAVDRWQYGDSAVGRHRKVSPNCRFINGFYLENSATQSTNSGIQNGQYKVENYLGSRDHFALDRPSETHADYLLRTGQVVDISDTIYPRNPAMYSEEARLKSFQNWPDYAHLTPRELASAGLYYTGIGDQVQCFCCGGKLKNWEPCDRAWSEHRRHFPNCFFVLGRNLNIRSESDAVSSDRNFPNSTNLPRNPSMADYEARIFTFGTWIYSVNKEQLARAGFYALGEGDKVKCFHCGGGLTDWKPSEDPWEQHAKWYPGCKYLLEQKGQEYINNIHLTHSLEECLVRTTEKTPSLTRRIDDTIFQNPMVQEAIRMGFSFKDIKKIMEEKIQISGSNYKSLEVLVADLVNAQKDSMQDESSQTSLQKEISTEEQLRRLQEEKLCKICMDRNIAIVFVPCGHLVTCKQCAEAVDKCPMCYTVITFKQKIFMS

In the case of `C=CCC(OC(C)=O)[C@@H]1[C@@H](N(Cc2cc3ccccc3o2)C(=O)c2cccc3ccccc23)c2cc(OCCCO)ccc2N1C(=O)c1ccc2ccccc2c1` (stereo not given in full), the z-score is -1.18 in [1]; -0.469 (inactive) in [2]; -0.581 (inactive) in [3]; -0.227 (inactive) in [5]; -0.389 (inactive) in [6]; -0.423 (inactive) in assay [7]. For the same compound, the z-score in assay [8] is -0.797 (inactive); in assay [9], -0.855. Besides, the composite z-score is 0.0769 (inactive) in assay [4] and -0.146 in assay [10].
Regarding `CCC[C@@H]1C=C(C(=O)OCC)[C@H](c2ccccc2)N1S(=O)(=O)c1ccc(C)cc1`, the z-score is -0.197 in assay [1]; 1.53 (inactive) in assay [2]; -0.37 (inactive) in assay [3]; 0.0362 (inactive) in [5]; 1.84 (inactive) in [6]; -0.213 (inactive) in [7]. The results for the z-score in [8] and in assay [9] were 0.0062 (inactive) and -1.89, respectively. Further, the composite z-score in [4] was -0.0973 (inactive); in assay [10] it was -0.0696.
For `CN1C(=O)C2C(C1=O)C1C=C(c3ccc(CO)cc3)C2C(c2cccs2)N1C` (stereo not given), the z-score in [1] was -0.584; in assay [2] it was -1.59 (inactive); in assay [3], -0.446 (inactive); in assay [5], -2.71 (inactive); in assay [6] it was -0.0654 (inactive); in [7], 0.596 (inactive). Further, the z-score in [8] is 0.346 (inactive); in [9], 0.343. In addition, the composite z-score is -1.46 (inactive) in [4] and -0.444 in assay [10].
Regarding `Cc1ccc(S[C@]2(C(=O)NCCCN(C)C)CC(=O)N(Cc3ccccc3Cl)[C@@H]2c2ccc(CO)cc2I)cc1`, the z-score was -0.0565 in [1]; -2.11 (inactive) in [2]; -2.51 (inactive) in [3]; -0.833 (inactive) in [5]; 0.995 (inactive) in [6]; 0.165 (inactive) in assay [7]. For the same compound, the figures for the z-score in [8] and in [9] were -0.352 (inactive) and -1.5, respectively. The composite z-score in assay [4] was 0.648 (inactive); in assay [10], -0.133.
For the compound `[N-]=[N+]=NCc1ccccc1C[C@]1(C(=O)N2CCCCC2)N=C(c2ccc(OCCCO)cc2)O[C@H]1c1ccccc1`, the z-score was 0.116 in [1]; 1.71 (inactive) in [2]; -2.13 (inactive) in assay [3]; -0.372 (inactive) in [5]; 2.8 (inactive) in [6]; 0.914 (inactive) in assay [7]. Also, the z-score was 1.23 (inactive) in assay [8] and -5.14 in [9]. Further, the values for the composite z-score in [4] and in assay [10] were 0.939 (inactive) and 0.17, respectively.
As to `O=C1OCCC/C=C\[C@H]2OC34C=CCN(Cc5ccccc5)C(=O)[C@H]3N(CCCCCO)C(=O)[C@@H]4C12` (stereo not given in full), the z-score in assay [1] was 0.804; in assay [2] it was -1.08 (inactive); in assay [3] it was 1.24 (inactive); in assay [5], -0.099 (inactive); in assay [6], -0.581 (inactive); in [7] it was 0.691 (inactive). For the same compound, the z-score in assay [8] is 0.775 (inactive); in [9] it was 1.16. Further, the composite z-score is -0.279 (inactive) in assay [4] and -0.157 in [10].
In the case of `CC#CCO[Si](C#CCCCCCC)(C(C)C)C(C)C`, the z-score in [1] was 0.296; in assay [2], -9.54 (active); in assay [3] it was 0.486 (inactive); in assay [5], 0.501 (inactive); in [6], 0.0606 (inactive); in assay [7], -0.0081 (inactive). The z-score is 0.448 (inactive) in [8] and 0.166 in assay [9]. Moreover, the results for the composite z-score in assay [4] and in assay [10] were -0.487 (inactive) and -0.22, respectively.
For `COCCOC(=O)N1C(=O)[C@@]2(c3cc(C#CC4=CCCCC4)ccc31)[C@H](c1ccccc1OCCO)N1[C@H](c3ccccc3)[C@H](c3ccccc3)OC(=O)[C@H]1[C@@H]2C(N)=O`, the z-score in [1] is -0.625; in assay [2], -0.431 (inactive); in assay [3], -2.78 (inactive); in assay [5] it was 1.06 (inactive); in assay [6], 0.486 (inactive); in [7], 0.484 (inactive). Besides, the z-score in assay [8] is -0.955 (inactive); in assay [9], -5.01. Further, the composite z-score in [4] was -0.176 (inactive); in assay [10] it was 0.126.
For `[N-]=[N+]=NCc1ccccc1[C@H]1OC(c2ccc(OCCCO)cc2)=N[C@@]1(Cc1ccccc1)C(=O)N1CCOCC1`, the z-score in [1] was 1.35; in assay [2], -2.25 (inactive); in assay [3], -0.0295 (inactive); in [5], 0.841 (inactive); in assay [6] it was 0.176 (inactive); in assay [7] it was -0.0844 (inactive). Also, the z-score was -1 (inactive) in assay [8] and 0.349 in assay [9]. The values for the composite z-score in assay [4] and in assay [10] were 0.222 (inactive) and 0.0578, respectively.
In the case of `CC(C)C[C@@H]1NC(=O)[C@@H]2C[C@H](C(=O)NCCCC[N+](C)(C)C)[C@H](c3ccc(O)cc3)N2C1=O`, the z-score in assay [1] was -0.965; in [2] it was 0.166 (inactive); in [3] it was -0.524 (inactive); in assay [5] it was 0.876 (inactive); in assay [6], 0.0138 (inactive); in assay [7], 0.382 (inactive). The z-score in assay [8] was 0.581 (inactive); in assay [9], -0.866. Besides, the composite z-score was -31.3 (active) in assay [4] and -0.128 in [10].
`COc1ccccc1CN1C(=O)c2ccccc2[C@](Cc2ccccc2I)(C(=O)NCCCN(C)C)[C@@H]1c1ccc(CO)cc1`: the z-score in assay [1] is -6.49; in [2], -10.3 (active); in assay [3], -9.07 (active); in assay [5], 1.57 (inactive); in assay [6] it was -0.133 (inactive); in assay [7], -1.17 (inactive). Moreover, the z-score in assay [8] was -2.71 (inactive); in assay [9] it was -6.58. Also, the composite z-score is -0.572 (inactive) in assay [4] and -0.175 in assay [10].
Consider `COc1ccc(NC(=O)O[C@H]2[C@H](OC(=O)Nc3ccc4c(c3)OCO4)[C@H](OC(=O)Nc3ccc4c(c3)OCO4)[C@@H](OC)O[C@@H]2CO)cc1`, for which the z-score is -0.637 in [1]; 1.41 (inactive) in assay [2]; -0.366 (inactive) in assay [3]; 0.826 (inactive) in assay [5]; 1.88 (inactive) in assay [6]; 0.677 (inactive) in assay [7]. The z-score in [8] is 0.18 (inactive); in assay [9], -0.686. Further, the values for the composite z-score in [4] and in assay [10] were 0.229 (inactive) and 0.52, respectively.
As for `N#Cc1ccc(C(O)C2C=CC3C(=O)N(c4ccccc4)C(=O)C3N2Nc2ccc([N+](=O)[O-])cc2)cc1` (stereo not given), the z-score in [1] is -0.298; in [2], -0.0292 (inactive); in assay [3], -0.291 (inactive); in [5] it was 1.01 (inactive); in assay [6], -0.114 (inactive); in assay [7], -1.15 (inactive). For the same compound, the figures for the z-score in assay [8] and in assay [9] were -0.224 (inactive) and -0.783, respectively. In addition, the composite z-score in [4] is 0.154 (inactive); in [10] it was -0.162.
In the case of `COCCOC(=O)N1C(=O)[C@@]2(c3cc(C#Cc4ccc(OC)cc4)ccc31)[C@H](C(=O)N1CCCCCCC1)[C@H]1C(=O)O[C@H](c3ccccc3)[C@H](c3ccccc3)N1[C@@H]2c1ccccc1OCCO`, the z-score in assay [1] was -0.107; in [2], 1.88 (inactive); in assay [3] it was -0.0216 (inactive); in assay [5] it was 2.36 (inactive); in assay [6] it was 3.2 (inactive); in assay [7] it was -0.609 (inactive). In addition, the figures for the z-score in assay [8] and in [9] were -0.399 (inactive) and -0.429, respectively. Moreover, the composite z-score in assay [4] was -0.267 (inactive); in assay [10], 0.89.
Take `CCCCCCCCCCC(O)C1C=CC2C(=O)N(C)C(=O)C2N1N1CCCCC1` (stereo not given): the z-score is -1.36 in assay [1]; 0.447 (inactive) in assay [2]; -1.35 (inactive) in [3]; 0.944 (inactive) in [5]; 1.53 (inactive) in [6]; -0.619 (inactive) in assay [7]. Besides, the figures for the z-score in [8] and in assay [9] were -0.373 (inactive) and -1.18, respectively. Also, the composite z-score in assay [4] was 1.24 (inactive); in assay [10] it was 0.0264.
As to `C=C(C(=O)CC[C@@H](OC(C)=O)c1cccc(OCCO)c1)C(C)C`, the z-score is -1.1 in [1]; -1.03 (inactive) in [2]; -0.353 (inactive) in assay [3]; 0.26 (inactive) in assay [5]; 1.11 (inactive) in assay [6]; -1.29 (inactive) in assay [7]. The figures for the z-score in assay [8] and in assay [9] were -1.06 (inactive) and 0.173, respectively. Also, the composite z-score was -0.842 (inactive) in assay [4] and 0.686 in assay [10].
For the compound `COC(=O)[C@@]1(Cc2ccc(OC)cc2)[C@H]2c3cc(C(=O)N4CCCC4)n(CCc4ccc(OC)c(Br)c4)c3C[C@H]2CN1C(=O)c1ccccc1`, the z-score in assay [1] is -0.142; in [2], 0.775 (inactive); in [3], -0.354 (inactive); in [5], 0.0539 (inactive); in assay [6], -0.101 (inactive); in assay [7], -0.236 (inactive). Further, the z-score in [8] was -0.351 (inactive); in assay [9], 0.282. The composite z-score is -0.844 (inactive) in assay [4] and 0.312 in assay [10].
